From PubChem BioAssay
HT1080 IDH1KD tx: HT-1080 IDH1 knockdown cell toxicity (counter line); 2% of 360,000 active; HT-1080 IDH1 knockdown viability, ATP luminescence, 48 h; Potency, µM (series often up to 46.1 µM), most hits filed as cytotoxic; AID 686971
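Knockdown cells (IDH1KD HT-1080) received compounds 2 h after plating at 750 cells/well and were kept 48 h at 37 °C in 5% FBS RPMI. A CellTiter-Glo luminescence read gave % activity for curve fitting.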
ATXN2 expr inh: ATXN2 expression inhibition; Potency, µM (highest dose often 57 µM), hits mostly inhibitors; HEK-293 ATXN2-luciferase reporter, luminescence, 24 h; 0.72% of 360,000 active; note: nearly all actives have a fitted effect of over 55% in size
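ATXN2-luciferase reporter cells (luciferase flanked by upstream and downstream ATXN2 gene portions) were treated 24 h at 37 °C with compounds at up to 57 uM. SteadyGlo luminescence gave expression; GF-AFC fluorescence gave viability.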
TGFb SMAD3 inh: inhibitors of TGF-b signaling; HepG2 CAGA-GFP TGF-b/SMAD3 reporter, GFP fluorescence, 18 h; TGF-beta stimulated, 500 pg/mL final; Potency, µM (titrated, usually from 46.1 µM), most hits filed as inhibitors; 1.2% of 410,000 active; note: nearly all actives have a fitted effect of over 65% in size
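Inhibition was scored as loss of TGF-beta-induced (500 pg/mL final, 18 hours, 37 degrees C) GFP in HEPG2 cells carrying a CAGA-GFP reporter, in DMEM with 1% FBS. Well GFP was summed per cell; Activity was normalised to unstimulated and stimulated DMSO wells, then concentration-response fitting.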
ATXN viability: viability counter-screen for ATXN expression inhibitors; S2 cells (HEK-293 line with an ATXN2-luciferase reporter) viability, CellTiter-Fluor protease fluorescence, 24 h; Potency, µM (titrated, usually from 56.7 µM), usual class: cytotoxic; 0.49% of 400,000 active; note: nearly all actives have a fitted effect of over 40% in size
HepG2 tox: counter-screen for TGF-b inhibitors: cytotoxicity in HepG2 cells. HepG2 CAGA-GFP viability, ATP luminescence, 18 h. Potency, µM (series often up to 46.1 µM), hits mostly cytotoxic. 0.76% of 410,000 active
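HepG2 CAGA-GFP cells (1000/well, DMEM with 1% FBS) received compound, then TGF-beta at 500 pg/mL final, and were incubated 18 hours at 37 degrees C. Viability was read by CellTiter-Glo luminescence. Media-only wells were set as complete cell-killing and DMSO as no toxicity.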
HT1080-NT tox: kills 2HG-producing HT-1080-NT fibrosarcoma cells; HT-1080-NT fibrosarcoma viability, CellTiter-Glo ATP luminescence, 48 h; AID 686970; Potency, µM (series often up to 46.1 µM), most hits filed as cytotoxic; 1.6% of 360,000 active;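 note: NT is the 2HG producing partner of a matched IDH1 knockdown line; nearly all actives have a fitted effect of over 55% in size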
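Viability of the 2HG-overproducing fibrosarcoma line after 48 hours of compound exposure at 37 degrees C was determined by luminescence with CellTiter-Glo, and concentration-effect curves were then fitted and categorized.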
Large screens that a line does not name were inactive. Sampled rows, rich in hits. Any-hit rate of the full collection: about 3.9%. Calls come from the whole dose curve; as a rule, active = well fitted curve in the direction sought with a large enough effect; inconclusive = small, poorly fitted or top-dose-only effect, or another doubt; inactive = no such curve, though single readings can be large; an effect the other way counts as inactive or inconclusive.

CCN1c2ccccc2NC2N=C(OC)C(c3ccccc3)C21 (stereo not given)	HT1080 IDH1KD tx 8.9µM, ATXN2 expr inh inconclusive, TGFb SMAD3 inh 13µM, HepG2 tox 11µM, HT1080-NT tox 11µM
CC(C)CNC(=O)COC(=O)c1c2c(nc3ccccc13)/C(=C\c1cccs1)CC2	HT1080 IDH1KD tx inconclusive (no result: ATXN viability)
COc1ccc(-c2csc3ncnc(N4CCN(c5ccccc5OC)CC4)c23)cc1	ATXN2 expr inh 32µM, TGFb SMAD3 inh inconclusive, ATXN viability inconclusive
Cc1ccc(C(NC(=O)C2CCN(CCOc3ccccc3)CC2)c2ccccn2)cc1 (stereo not given)	none
Cc1ccc(-c2cc(C(=O)N/N=C/c3cccnc3)n[nH]2)o1	none
O=c1[nH][nH]c2cc([N+](=O)[O-])ccc12	HT1080 IDH1KD tx 15µM, HT1080-NT tox 4.1µM
CCCCOc1ccc(C(=O)CCN2CCOCC2)cc1	ATXN2 expr inh 19µM, TGFb SMAD3 inh inconclusive, HT1080-NT tox inconclusive (no result: ATXN viability)
Clc1ccc[n+](CCCCC[n+]2cccc(Cl)c2)c1	none (no result: HT1080 IDH1KD tx, ATXN2 expr inh, ATXN viability, HT1080-NT tox)
Cc1ccc(C(=O)Nc2nc3nc(C)cc(=O)n3[nH]2)cc1	none (no result: HT1080 IDH1KD tx, ATXN2 expr inh, ATXN viability, HT1080-NT tox)
C=CCNCC(=O)N1N=C(c2ccc3ccccc3c2)CC1c1ccc(OC)cc1 (stereo not given)	HT1080 IDH1KD tx 23µM, HT1080-NT tox 23µM
COCc1c(C(=O)N2CCC(N(C)C)C2)cnn1-c1ncc2c(n1)-c1ccccc1CCC2 (stereo not given)	none (no result: HT1080 IDH1KD tx, ATXN2 expr inh, TGFb SMAD3 inh, HepG2 tox, HT1080-NT tox)
COc1cnc(-c2ccccn2)nc1Sc1ccc(F)cc1	HT1080-NT tox 20.6µM
O=c1[nH]c2cc([N+](=O)[O-])ccc2c2ccc([N+](=O)[O-])cc12	TGFb SMAD3 inh inconclusive
COc1cc2nc(N(CCCN(C)C)C(=O)c3ccc(C(=O)c4ccccc4)cc3)sc2cc1OC	ATXN2 expr inh inconclusive, TGFb SMAD3 inh inconclusive, HepG2 tox 15.8µM (no result: ATXN viability)
Cc1ccccc1NCc1nc2ccccc2n1CCOc1ccccc1	TGFb SMAD3 inh 14µM, ATXN viability inconclusive (no result: HT1080 IDH1KD tx, HT1080-NT tox)
CCOC(=O)/C(=C/c1ccc(N2CCC(c3ccccc3)=N2)cc1)C(C)=O	ATXN2 expr inh 1.9µM (no result: ATXN viability)
CCN(Cc1ccccc1)C(=O)Cn1c(=O)n(-c2ccccc2)c(=O)c2c1c1cc(C)ccc1n2C	ATXN viability inconclusive (no result: HT1080 IDH1KD tx, HT1080-NT tox)
CC(C)Oc1ccc(C(=O)Nc2nnc3n2CCS3)cc1	none (no result: HT1080 IDH1KD tx, HT1080-NT tox)
COc1ccc(-c2csc(NC(=O)c3ccco3)n2)cc1	none
Cc1cc2nc(-c3ccc[nH]c3=O)[nH]c2cc1C	HT1080 IDH1KD tx 18µM, TGFb SMAD3 inh inconclusive, HepG2 tox 0.89µM, HT1080-NT tox 18µM (no result: ATXN2 expr inh, ATXN viability)
COc1ccc(C2CC(c3ccc4ccccc4c3)=NN2C(=O)CN2CCC(C(N)=O)CC2)cc1 (stereo not given)	HT1080 IDH1KD tx inconclusive, HT1080-NT tox inconclusive
COc1ccc(-c2csc(NC3OC(=O)c4c3ccc(OC)c4OC)n2)cc1OC (stereo not given)	HT1080 IDH1KD tx 2.6µM, ATXN2 expr inh inconclusive, TGFb SMAD3 inh inconclusive, ATXN viability inconclusive, HT1080-NT tox 2.1µM
Cc1cc(N2CCN(C)CC2)nc2ccc(NC(=O)c3ccc(C(C)(C)C)cc3)cc12	ATXN2 expr inh inconclusive, TGFb SMAD3 inh inconclusive, ATXN viability 16µM, HepG2 tox 13µM (no result: HT1080 IDH1KD tx, HT1080-NT tox)
CCOC(=O)c1c(C)[nH]c(C2=NNC(=Nc3ccccc3)SC2)c1C	HT1080 IDH1KD tx inconclusive, TGFb SMAD3 inh 10µM, ATXN viability inconclusive, HT1080-NT tox inconclusive (no result: ATXN2 expr inh)
CN(C)c1ccc(/C=C/c2cc3ccccc3cn2)cc1	TGFb SMAD3 inh 11µM (no result: HT1080 IDH1KD tx, ATXN2 expr inh, ATXN viability, HT1080-NT tox)
CCOC(=O)c1c(C)[nH]c(C2=NNC(=Nc3ccc(OCC)cc3)SC2)c1C	ATXN viability inconclusive
Cc1cccc(NCc2nc3ccccc3n2CCOc2ccccc2C)c1	ATXN2 expr inh inconclusive, TGFb SMAD3 inh 11µM, ATXN viability inconclusive (no result: HT1080 IDH1KD tx, HT1080-NT tox)
CCN(CC)CCn1c2ccccc2c2cnc(N)c(C#N)c21	HT1080 IDH1KD tx inconclusive, ATXN2 expr inh 14µM
Cc1cc(N2CCN(c3ccccc3Cl)CC2)n2cc(-c3ccccc3)nc2n1	HT1080 IDH1KD tx inconclusive, ATXN2 expr inh inconclusive, TGFb SMAD3 inh inconclusive, ATXN viability inconclusive
COc1ccc2[nH]c(C(=O)NCCN3CCCCC3)cc2c1	HepG2 tox 7.9µM
CC1=Nc2cc(C(=O)NCCc3ccccc3)ccc2Sc2c(C)ccc(C)c21	TGFb SMAD3 inh 6.31µM, ATXN viability inconclusive (no result: HT1080 IDH1KD tx, HT1080-NT tox)
CN(C)c1ccc(C(=O)c2ccc(N(C)C)c3ccccc23)cc1	HT1080 IDH1KD tx 0.026µM, TGFb SMAD3 inh inconclusive, HT1080-NT tox inconclusive
